# Screening data as filed in PubChem BioAssay.
# Shown are actives, neighbours in structure and some others; about 2.5% of the full set was active somewhere.
# D2 PAM-1 – potentiates the human D2 dopamine receptor allosterically; DiscoveRx D2 beta-arrestin cells, luminescence, 90 min; 100% = 57 uM dopamine signal; potentiation, % (concentration not given with the values); P14416; AID 624464; 360,000 tested, 0.23% active; in the data active = potentiation above about 50%; inconclusive = mostly about 30% to 49%
# Target sequence (P14416 whole entry, looked up): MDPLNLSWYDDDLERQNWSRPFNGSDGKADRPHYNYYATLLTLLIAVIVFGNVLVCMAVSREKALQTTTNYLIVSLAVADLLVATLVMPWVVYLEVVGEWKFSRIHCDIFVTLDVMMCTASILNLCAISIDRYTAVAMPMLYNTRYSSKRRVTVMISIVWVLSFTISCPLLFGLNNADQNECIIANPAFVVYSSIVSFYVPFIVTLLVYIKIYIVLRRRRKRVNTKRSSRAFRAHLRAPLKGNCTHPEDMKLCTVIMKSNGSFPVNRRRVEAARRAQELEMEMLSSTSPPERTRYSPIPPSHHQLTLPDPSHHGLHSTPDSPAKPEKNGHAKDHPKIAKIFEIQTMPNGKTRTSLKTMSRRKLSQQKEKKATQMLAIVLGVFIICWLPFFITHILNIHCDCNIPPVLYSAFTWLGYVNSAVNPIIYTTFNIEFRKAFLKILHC
#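 D2 cells co-treated with compound plus 50 nM dopamine (EC20) for 90 min at 37 deg C to detect potentiation. Beta-arrestin recruitment was read as enzyme-fragment luminescence after 1 h at ambient temperature. Full response was set by 57 uM dopamine.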
# D2 antag – antagonists of human D2 dopamine receptor; HEK293 TREx D2 cells, calcium flux, dopamine EC80; P14416; inhibition, % at 10 µM; 340,000 tested, 2% active; AID 485344; in the data active = inhibition above about 30%; inactive = below that, where a call was filed; note: 0% is about no effect
#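 Inhibition of EC80 dopamine-driven calcium flux, recorded kinetically, defines activity here; cells are a tetracycline-induced HEK293 T-REx line expressing force-coupled D2.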
# Apoferritin bind – binds horse apoferritin like a general anesthetic; P02791; apoferritin/1-aminoanthracene competitive binding, fluorescence; Potency, µM (top dose mostly 77.5 µM), for inactives: at the highest dose activity change, negative = displacement, usual class: inhibitors; 350,000 tested, 0.074% active; active = well fitted inhibition curve with a large enough effect; inconclusive = small, poorly fitted or top-dose-only effect; inactive = no such curve, though single readings can be large or run the other way; note: potency is the fitted concentration of half-maximal effect; % is set by controls: 0 for no effect and ±100 for the full control effect; nearly all actives have a fitted effect of over 20% in size
# Target sequence (P02791 2-175 limits assumed): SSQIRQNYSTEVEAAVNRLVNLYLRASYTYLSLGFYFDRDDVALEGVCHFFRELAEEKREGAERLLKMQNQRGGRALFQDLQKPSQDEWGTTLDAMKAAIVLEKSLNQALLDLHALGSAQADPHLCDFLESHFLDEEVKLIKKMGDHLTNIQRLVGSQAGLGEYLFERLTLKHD
#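 Steps: apoferritin (10 uM) was premixed with half-saturated 1-AMA in PBS, compounds were pin-transferred, plates stood 10 min at room temperature, fluorescence was read at 380/535 nm, and curves were fitted with a Hill equation.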
# D2 ag-1 – agonists of human D2 dopamine receptor (beta-arrestin); activation, % (test concentration not listed); 360,000 tested, 0.084% active; DiscoveRx PathHunter D2 beta-arrestin, luminescence, 90 min; 100% = 57 uM dopamine signal; in the data active = activation above about 40%; inconclusive = between about 15% and that limit
#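 DiscoveRx PathHunter D2 beta-arrestin cells (2,100/well) attached overnight, then compound-stimulated 90 min at 37 C in HBSS/10 mM HEPES/0.1% Tween-20 buffer; beta-galactosidase complementation read by luminescence after 1 h at ambient temperature. Dopamine 57 uM final (EC100) as control.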
# D2 ag-2 – D2 dopamine receptor (human) agonism | P14416 | HEK293 T-REx D2 cells, calcium flux agonist mode | activation, % at 2 µM | 340,000 tested, 0.53% active | AID 485358;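 active = activation over 3 SD above normal in the single-dose calcium agonist read, cut at about 30% in these data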; note: 0% is about no effect
#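 HEK293 Trex D2 cells, tetracycline-induced, o/n 30 C 5% CO2; no-wash Ca dye, RT 30–90 min; 10-cycle baseline, 23 nl cpd added, kinetic Ca read 180 s; agonist hits = positive Ca response.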
# D2 PAM-2 – positively modulates the human D2 dopamine receptor allosterically. P14416. HEK293 T-REx D2, calcium flux, EC20 dopamine potentiation. potentiation, % at 10 µM. 340,000 tested, 0.34% active. AID 485347;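 active = potentiation over 3 SD above the plate norm, cut at about 30% in these data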; note: 0% is about no effect
#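 Calcium flux readout, no-wash dye, 1 read/s. Inducible HEK293 Trex D2 line, overnight 30 C. Compound alone 180 s (agonist flags), then EC20 dopamine, another 180 s to score potentiation.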
# * marks the source's active call; other numbers are inactive results; u = inconclusive; x = no result given.
SMILES,D2 PAM-1,D2 antag,Apoferritin bind,D2 ag-1,D2 ag-2,D2 PAM-2
CC(=O)Nc1ccc(NC(=O)CSc2ccccn2)cc1,-10.3,0.6,-4.1%,-1.1,-0.9,5.3
Cc1ccc(OCCCCn2cnc3ccccc32)c(C)c1,-13.9,12.4,-21.3%,0.9,0.5,2.2
CCOc1ccc(C(=O)NNC(=O)CN2C(=O)NC3(CCCC3)C2=O)cc1,3.2,42.1*,x,-3.9,0.3,-10.7
COc1ccc(-c2noc(CN3CCCCC3c3nccn3C)n2)cc1 (stereo unspecified),-6.1,9.2,-9.8%,-2.4,0.8,-3.3
Cn1c(N)c(C(=O)Nc2ccccc2)c(=O)[nH]c1=O,-6.2,x,x,0.5,x,x
COc1ccc(CNC(=S)Nc2ccc(F)c(Cl)c2)cc1,-15.2,68.2*,-9.2%,0.7,1.8,7.0
COc1ccc(CC2(CO)CCN(S(=O)(=O)N(C)C)CC2)cc1,-48.0,8.8,-7.5%,-7.3,-0.7,5.7
Cc1cccc(/C=N/NC(=O)Cc2ccc(Cl)cc2)c1O,-82.1,26.9,-17.7%,-3.5,0.4,-12.3
Cc1cc(/C=C2/NC(=O)N(c3ccccc3)C2=O)c(C)n1C(C)C,-1.6,-13.0,-11.3%,-1.5,0.3,5.4
COc1ccccc1NC(=O)NCc1ccc2c(c1)OCO2,x,32.6*,-3.3%,x,0.3,-10.7
Cc1cccc(/C=N\NC(=O)c2ccc(Cl)cc2)c1O,-14.5,30.2*,-2.0%,-0.3,-1.4,-31.4
COc1ccc(-c2nn(-c3ccccc3C)cc2CNCc2cccnc2)cc1F,-8.1,39.4*,-14.1%,-2.1,-1.9,-25.0
COc1ccc(Cc2nnc(NC(=O)c3cccs3)s2)cc1OC,-3.1,-4.4,1.2%,0.7,0.8,39.9*
COc1ccc(Cl)cc1C(=O)NNC(=O)COC(=O)CCN=C1NS(=O)(=O)c2ccccc21,-52.6,30.4*,x,-20.2,-0.5,-0.9
CCCn1c(N)c(Sc2ccc([N+](=O)[O-])cc2)c(=O)n(CCC)c1=O,-3.0,-6.2,-15.5%,-1.9,-1.5,-0.3
CC(NC(=O)COc1ccccc1)C(=O)N1CCN(c2ccccc2)CC1 (stereo unspecified),-14.0,7.5,x,-7.2,0.1,7.9
COc1ccc(-c2ccc3c(c2)S(=O)(=O)c2cccc(C(=O)N4CCN(C5CCCCC5)CC4)c2C3=O)cc1OC,118.2*,x,x,u,x,x
N#Cc1ccc(C(c2nnnn2C2CCCC2)N2CCC(Cc3ccccc3)CC2)cc1 (stereo unspecified),-9.8,-23.2,-5.9%,-3.0,-0.3,3.2
CCCOc1ccc(-c2c(C(=O)N/N=C/c3ccc(C)cc3)nnn2-c2nonc2N)cc1,1.0,3.6,u,-4.4,5.8,5.0
CCOC(=O)c1c(C)[nH]c(C(=O)COC(=O)C2CC2)c1C,-3.2,-8.7,x,-0.4,-0.3,-7.9
CCOC(=O)c1[nH]cnc1C(=O)N1CCN(C(=O)OC(C)(C)C)CC1,-7.8,31.5*,x,-2.6,0.3,-1.3
Cc1ccccc1NC(=O)c1ccc(CN2CC(=O)N3CCCCC3C2=O)cc1 (stereo unspecified),1.3,x,-14.3%,-3.0,x,x
COc1cc(C(=O)NC(C)C2CC3CCC2C3)cc(OC)c1OC (stereo unspecified),-2.2,-19.5,-6.8%,7.6,0.9,5.3
CCCC(C)NS(=O)(=O)c1ccccc1 (stereo unspecified),-20.2,x,u,-0.6,x,7.3
COc1nc(-c2ccccc2)ccc1-c1noc(-c2ccccc2)n1,-2.2,23.0,0.7%,0.8,1.0,11.8
SMILES,D2 PAM-1,D2 antag,Apoferritin bind,D2 ag-1,D2 ag-2,D2 PAM-2
CC(=O)Nc1ccc(NC(=O)Cn2cc3c(n2)CCCCC3)cc1,x,x,-23.9%,x,-0.9,-1.3
COc1cc(-c2noc(C)c2C#CC2(N)CCCCC2)cc(OC)c1OC,-9.7,4.6,-16.1%,-4.1,-0.3,-13.1
Cc1nc2scc(C)n2c(=O)c1S(=O)(=O)N1CCN(c2ccccc2)CC1,-0.3,31.8*,-7.5%,1.2,-0.7,0.3
O=C(c1ccc(F)cc1)N1CCN(C(=O)c2cccnc2)CC1,7.1,-11.5,-2.1%,-0.2,-0.4,4.6
Cc1cc(C)cc(N(C(=O)c2ccco2)C(C(=O)NC2CCCC2)c2ccncc2)c1 (stereo unspecified),7.6,36.6*,6.4%,-0.8,-1.4,4.3
COc1ccc(Nc2nc(C(=O)N3CCc4ccccc4C3)cs2)cc1,-6.4,81.5*,-11.9%,-5.1,-0.3,25.0
COCCN(C(=O)CNC(=O)c1ccco1)C(C(=O)NC1CCCC1)c1ccccc1F (stereo unspecified),-1.7,-15.5,1.8%,2.2,0.9,12.2
COc1ccc(N2CCN(C(=O)COc3ccccc3)CC2)cc1,1.4,-1.1,-7.2%,-0.5,0.2,1.4
Cc1nonc1NC(=O)CSc1nc(C2CCCCC2)nc2ccccc12,-14.5,53.5*,u,-4.5,-1.2,2.3
Cc1nonc1C(=O)N/N=C/c1cccc(O)c1,-0.8,33.1*,-1.4%,-4.6,-0.7,15.3
COc1ccccc1NC(=O)c1ccc(NC(=O)COC(=O)C2CCCO2)cc1 (stereo unspecified),4.9,41.3*,-4.2%,3.5,0.3,9.7
Clc1ccccc1CN1CCN(CCCc2ccccc2)CC1,-20.9,65.4*,-0.8%,-4.1,0.1,-25.3
Cc1cc(C)nc(Sc2c(C)n[nH]c2C)n1,-9.4,31.6*,-6.3%,1.2,0.8,-3.1
CCOC(=O)C1CCN(CC(O)COc2ccc(S(=O)(=O)N3CCCC3)cc2[N+](=O)[O-])CC1 (stereo unspecified),-34.5,12.3,x,-2.2,36.1*,-23.0
OC(CNCC1CCCO1)COc1ccc(OCC(O)CNCC2CCCO2)cc1 (stereo unspecified),-17.4,-7.0,3.4%,-1.9,-0.4,43.3*
Fc1cccc(Cl)c1-c1nnc2ccc(N3CCOCC3)nn12,21.9,-2.2,-7.5%,1.3,0.6,-4.6
Cc1ccc(CN2CC[C@H]3C=CCc4cccc(c43)C2)cc1,-17.8,56.7*,x,7.1,-0.4,-13.4
Cn1c(C(O)c2ccc3c(c2)OCO3)nc2ccccc21 (stereo unspecified),-12.0,x,3.6%,-0.6,x,-6.2
CCOc1ccc(CCNC(=O)c2sc3nc4n(c(=O)c3c2C)CCC4)cc1OCC,5.3,30.2*,-14.9%,0.7,0.6,-9.7
Cc1ccc(NC(=O)CN(C)C(=O)c2cccc(S(=O)(=O)NCc3ccccc3)c2)cc1,-37.7,45.9*,x,-3.5,0.0,-1.7
c1cnc2c(C3NCCc4c3[nH]c3ccccc43)cccc2c1 (stereo unspecified),-94.9,35.8*,-19.9%,-9.0,-0.2,-20.9
